Consider 14 molecules from PubChem BioAssay.

The subject of assay [1] is TRPC4 beta (transient receptor potential cation channel C4), mouse. In words: TRPC4 cation channel opening, retest – cell-based, Fluo4 calcium, HEK293 TRPC4beta/mu-opioid, duplicates, 10 µM, confirmation (AID 2426;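 active means fluorescence ratio normalized to control raised more than 50% in primary screen plus both repeat runs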). The settings on record: Fluo4 calcium fluorescence, at 10 µM; active compounds read high.
For assay [2], the system named is transient receptor potential cation channel C4 beta (TRPC4), mouse. Nature of the assay: TRPC4 cation channel opening, second retest – cell-based, second round, Fluo4, HEK293 TRPC4beta/mu-opioid, 1 µM, confirmation (AID 2461;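 active means primary screen active and over 50% activation in each of two duplicate runs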). The settings on record: Fluo4 calcium fluorescence, at 1 µM; active compounds read high.
For assay [3], the system named is TRPC4 (transient receptor potential cation channel C4 beta), mouse. In words: potentiation of DAMGO EC20 TRPC4 response – cell-based, second round, Fluo-4, HEK293 TRPC4beta/mu-opioid, 1 µM, confirmation (AID 2554;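 active means primary screen hit whose fluorescence ratio, in both repeats, exceeds the weak agonist control mean by 3 SD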). The settings on record: DAMGO EC20, Fluo-4 calcium flux, at 1 µM; active compounds read high.
Assay [4] relates to TRPC4 beta (transient receptor potential cation channel C4), mouse. In words: potentiation of DAMGO EC20 TRPC4 response – cell-based, Fluo-4, HEK293 TRPC4beta/mu-opioid, confirmation (AID 2555;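 active means primary screen hit whose calcium fluorescence ratio, in both repeats, exceeds the weak agonist control mean by 3 SD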). The settings on record: DAMGO EC20, Fluo-4 calcium flux, at 10 µM; active compounds read high.
Assay [5] addresses Short transient receptor potential channel 4 (Mus musculus) (UniProt Q9QUQ5). Nature of the assay: blockers of DAMGO-evoked TRPC4 calcium flux – cell-based, Fluo4, HEK293 TRPC4beta/mu-opioid, confirmation (AID 2636). The settings on record: at 10 µM; active compounds read high.
Assay [6] has the same target. Nature of the assay: blockers of DAMGO-evoked TRPC4 calcium flux – cell-based, second round, Fluo4, HEK293 TRPC4beta/mu-opioid, 1 µM, confirmation (AID 2637;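 active means calcium signal ratio cut to more than 3 SD under the fully stimulated control mean yet still positive, in both repeats and the primary screen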). The settings on record: at 1 µM; active compounds read high.
Assay [7] has the same target. In words: calcium entry via TRPC4 opening agents – cell-based, HEK293 TRPC4/mu-opioid, Fluo-4 calcium, dose response (AID 434937;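 active means primary screen activator hit with a dose response curve and TRPC4 channel activation at any tested dose; inactive means no activation, no dose response, or not a primary hit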).
Assay [8] has the same target. In words: potentiation of DAMGO-evoked TRPC4 calcium signal – cell-based, HEK293 TRPC4/mu-opioid, Fluo-4 calcium, EC20 DAMGO, dose response (AID 434941;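 active means earlier screen potentiator hit that boosts the TRPC4 ion channel at some dose, with a dose response; inactive means no potentiation, no dose response, or not a prior hit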;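 further: calcium entry triggered by an EC20 dose of DAMGO at the co-expressed mu-opioid receptor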).
Assay [9] shares this target. In words: block of DAMGO-driven TRPC4 calcium entry – cell-based, HEK293 TRPC4/mu-opioid, Fluo-4 calcium, dose response (AID 434942;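 active means primary screen inhibitor hit that blocks the TRPC4 channel at some tested dose, yielding a dose curve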).
Assay [10] has as its target Short transient receptor potential channel 6 (Mus musculus) (UniProt Q61143). Nature of the assay: TRPC6 blockade by TRPC4 inhibitor hits – cell-based, HEK293, membrane potential dye, duplicate, selectivity assay for TRPC4 inhibitor project, confirmation (AID 434948;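 active means active in primary screen and both duplicates, each dropping signal beyond three positive-control SD with fluorescence still positive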). The settings on record: HEK293 TRPC6, membrane potential dye fluorescence, at 10 µM, stimulated with maximal-effect acetylcholine; active compounds read high.

Assay [11] has the same target. Nature of the assay: TRPC6 opening by TRPC4 activator hits – cell-based, HEK293, membrane potential dye, duplicate, selectivity assay for TRPC4 activator project, confirmation (AID 434950;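 active means membrane potential signal rise above negative control mean plus 3 SD in both duplicates, also active in the earlier TRPC4 screen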;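 on activation: 0% = buffer only wells and 100% = acetylcholine maximal-effect wells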). The settings on record: HEK293 TRPC6, membrane potential fluorescence, at 10 µM; activation: active compounds read high; outcome: activation.
Assay [12] shares this target. In words: positive modulators of mouse TRPC6 channel – HEK293 cells, membrane potential dye, duplicate, selectivity assay for TRPC4 potentiator project, confirmation (AID 434952;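 active means compound raising the membrane signal above positive-control mean plus 3 SD in both repeats, and a primary screen hit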). The settings on record: HEK293 TRPC6, membrane potential dye fluorescence, at 10 µM, maximal acetylcholine added after compound; active compounds read high.
In assay [13] the target is Short transient receptor potential channel 4 (Mus musculus) (UniProt Q9QUQ5). Nature of the assay: calcium flux activators in TRPC4/5HT1a cells, counter-screen for TRPC4 activator project, cell-based, second counter screen, HEK293 TRPC4/5HT1a, Fluo-4 (AID 434977;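 active means calcium signal rise above buffer-control mean plus 5 SD in both duplicates, and also a hit in the primary screen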). The settings on record: Fluo-4 calcium flux, at 10 µM; active compounds read high.
Sequence of Short transient receptor potential channel 4 (Mus musculus) (Q9QUQ5 whole entry, looked up): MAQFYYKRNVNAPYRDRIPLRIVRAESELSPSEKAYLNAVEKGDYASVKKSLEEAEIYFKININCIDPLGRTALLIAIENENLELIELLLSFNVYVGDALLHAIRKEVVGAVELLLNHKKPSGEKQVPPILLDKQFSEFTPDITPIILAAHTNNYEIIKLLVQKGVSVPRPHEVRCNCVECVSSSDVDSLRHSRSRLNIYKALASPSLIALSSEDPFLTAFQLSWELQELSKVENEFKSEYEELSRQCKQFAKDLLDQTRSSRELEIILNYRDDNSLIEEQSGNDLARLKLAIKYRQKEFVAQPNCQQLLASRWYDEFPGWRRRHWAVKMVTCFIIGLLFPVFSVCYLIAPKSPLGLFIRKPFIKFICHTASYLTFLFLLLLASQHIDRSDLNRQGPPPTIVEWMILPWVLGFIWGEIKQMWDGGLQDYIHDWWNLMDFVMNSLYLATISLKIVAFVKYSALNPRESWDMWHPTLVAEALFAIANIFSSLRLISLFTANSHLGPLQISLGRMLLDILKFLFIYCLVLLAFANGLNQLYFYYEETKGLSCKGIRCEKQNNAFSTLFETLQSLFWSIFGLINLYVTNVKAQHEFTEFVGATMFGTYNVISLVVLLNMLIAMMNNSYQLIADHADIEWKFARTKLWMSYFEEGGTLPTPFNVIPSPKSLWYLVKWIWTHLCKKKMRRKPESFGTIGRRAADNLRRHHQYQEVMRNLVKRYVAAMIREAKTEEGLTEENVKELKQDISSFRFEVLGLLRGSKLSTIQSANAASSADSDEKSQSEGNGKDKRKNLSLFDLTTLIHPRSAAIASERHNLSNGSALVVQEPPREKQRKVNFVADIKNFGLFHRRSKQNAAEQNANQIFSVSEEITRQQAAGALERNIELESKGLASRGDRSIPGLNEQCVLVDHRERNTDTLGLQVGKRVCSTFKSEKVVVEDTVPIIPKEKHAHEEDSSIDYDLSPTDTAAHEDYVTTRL
Assay [14] can be described thus: serotonin-gated TRPC4 signal block – cell-based, second counter screen, HEK293 TRPC4/5HT1a, Fluo-4, counter-screen for TRPC4 inhibitor project, confirmation (AID 434978;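 active means primary screen active whose calcium signal fell more than 3 SD beyond the full-serotonin control mean in both duplicate plates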;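 further: serotonin given first at submaximal then at maximal dose after compound preincubation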). The settings on record: Fluo-4 calcium flux, at 10 µM, serotonin added to trigger calcium flux; active compounds read high.
Assay [15] concerns TRPC4 (mouse), co-expressed with 5HT1a in HEK293. Nature of the assay: enhancement of serotonin-evoked TRPC4 response – cell-based, second counter screen, HEK293 TRPC4/5HT1a, Fluo-4, counter-screen for TRPC4 potentiator project, confirmation (AID 434979;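 active means signal rise over 3 SD above mean of control wells given weak agonist, in both repeats and first screen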). The settings on record: Fluo-4 calcium flux, at 10 µM, serotonin added at its EC20 dose; active compounds read high.
Assay [16] can be described thus: nonspecific calcium rise without TRPC4 – cell-based, HEK293 mu-opioid receptor line, counter-screen for TRPC4 activator project, confirmation (AID 449723;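 active means hit in primary screen, with calcium signal over 5 SD above buffer well mean in both duplicates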;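 further: counter screen cells carry the mu-opioid receptor alone and lack TRPC4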). The settings on record: HEK293 mu-opioid cells, Fluo-4 calcium fluorescence, at 10 µM; active compounds read high.
Assay [17] is described as follows: nonspecific potentiation of DAMGO calcium response – cell-based, HEK293 mu-opioid receptor line, counter-screen for TRPC4 allosteric potentiator project, confirmation (AID 449724;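 active means calcium signal rise more than 3 SD above the low-dose agonist control mean, in both duplicate plates and the primary screen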;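 further: HEK293 cells carrying mu-opioid receptor only with no TRPC4 channel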). The settings on record: HEK293 mu-opioid receptor cells, Fluo-4 calcium flux, at 10 µM, compound added before EC20 DAMGO stimulus; active compounds read high.

For some of these results: Results with a measured potency or affinity are listed apart. The source made the active and inactive calls.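 How the source made its calls, unless noted: active means calcium signal cut by more than 3 SD below the full-agonist control yet still positive, in both repeats and the earlier primary screen; inactive means the rest.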

Sequence of Short transient receptor potential channel 6 (Mus musculus) (Q61143 whole entry, looked up): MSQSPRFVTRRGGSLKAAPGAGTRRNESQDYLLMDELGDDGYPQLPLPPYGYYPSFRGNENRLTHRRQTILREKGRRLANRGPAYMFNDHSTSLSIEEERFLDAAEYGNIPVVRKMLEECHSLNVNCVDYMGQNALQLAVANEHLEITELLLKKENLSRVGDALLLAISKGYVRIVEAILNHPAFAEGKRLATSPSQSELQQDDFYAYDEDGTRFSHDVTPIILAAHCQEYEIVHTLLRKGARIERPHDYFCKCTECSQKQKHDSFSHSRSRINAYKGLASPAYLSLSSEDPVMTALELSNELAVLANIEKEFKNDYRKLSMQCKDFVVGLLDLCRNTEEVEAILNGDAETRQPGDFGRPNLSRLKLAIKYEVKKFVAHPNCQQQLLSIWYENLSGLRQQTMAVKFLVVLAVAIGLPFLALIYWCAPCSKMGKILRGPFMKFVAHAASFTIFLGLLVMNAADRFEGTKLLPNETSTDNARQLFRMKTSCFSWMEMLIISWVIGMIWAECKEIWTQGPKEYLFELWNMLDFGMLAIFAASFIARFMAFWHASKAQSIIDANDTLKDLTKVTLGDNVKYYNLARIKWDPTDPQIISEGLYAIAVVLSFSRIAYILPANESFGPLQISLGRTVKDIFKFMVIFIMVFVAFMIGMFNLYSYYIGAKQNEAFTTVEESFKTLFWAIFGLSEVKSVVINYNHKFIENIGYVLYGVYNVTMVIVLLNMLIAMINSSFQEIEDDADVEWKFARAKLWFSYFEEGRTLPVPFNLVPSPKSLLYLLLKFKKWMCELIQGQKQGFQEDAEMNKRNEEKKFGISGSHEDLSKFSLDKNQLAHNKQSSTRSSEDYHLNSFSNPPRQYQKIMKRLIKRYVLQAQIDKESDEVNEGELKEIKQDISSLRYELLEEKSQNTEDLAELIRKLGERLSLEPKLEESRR

With `COC(=O)c1cc(N2CCN(C)CC2)nc2ccccc12`, the result in assay [1], in assay [2], in assay [3], in assay [4], in assay [5] and in [6] was inactive. The outcome in [7], in [8], in assay [9], in assay [10], in assay [11] and in assay [12] was inactive. The result in assay [13], in assay [14], in [15], in assay [16] and in assay [17] was inactive.
As for `Cc1cc2nc(CSc3ccc(Cl)cc3)cc(=O)n2[nH]1`, the result in assay [1], in assay [2], in assay [3], in assay [4], in [5] and in [6] was inactive. In addition, the result in assay [7], in assay [8], in assay [9], in assay [10], in assay [11] and in [12] was inactive. Besides, the result in assay [13], in [14], in assay [15], in [16] and in assay [17] was inactive.
On to `O=C(Nc1nc(N2C(=O)c3ccccc3C2=O)n(-c2ccccc2)n1)c1ccc(Cl)cc1`, for which the result in assay [1], in [2], in assay [3], in assay [4], in assay [5] and in assay [6] was inactive. The outcome in assay [7], in assay [8], in assay [9], in assay [10], in [11] and in assay [12] was inactive. In addition, the result in assay [13], in assay [14], in [15], in assay [16] and in assay [17] was inactive.
As for `CC(=O)N1N=C(c2ccc(Br)cc2)OC1(C)CC(=O)Nc1ccccc1` (stereo not drawn), the result in assay [1], in assay [2], in [3], in assay [4], in [5] and in [6] was inactive. The result in assay [7], in [8], in assay [9], in [10], in [11] and in assay [12] was inactive. Besides, the outcome in assay [13], in assay [14], in assay [16] and in assay [17] was inactive. Moreover, the potentiation in assay [15] was 13.4% (active).
As to `CC(C)Cc1nc(Cl)c(C#N)c2c1CCCC2`, the outcome in assay [1], in assay [2], in assay [3], in [4], in [5] and in [6] was inactive. Moreover, the result in [7], in assay [8], in assay [9], in [10], in assay [11] and in assay [12] was inactive. Besides, the result in assay [13], in [14], in assay [15], in [16] and in assay [17] was inactive.
On to `CCOC(=O)c1c(NC(NC(C)=O)C(Cl)(Cl)Cl)sc2c1CCCC2` (stereo not drawn), for which the outcome in assay [1], in assay [2], in [3], in assay [4], in [5] and in [6] was inactive. Moreover, the result in assay [7], in [8], in assay [9], in assay [10], in assay [11] and in assay [12] was inactive. Also, the result in assay [13], in assay [14], in assay [16] and in [17] was inactive. The potentiation in assay [15] was 7.17% (active).
Turning to `CCOC(=O)c1c(C)oc2ccc(O)c(CN3CCCCC3)c12`, the outcome in assay [1], in assay [2], in [3], in [4], in assay [5] and in assay [6] was inactive. The result in assay [7], in [8], in assay [9], in assay [10], in assay [11] and in [12] was inactive. For the same molecule, the outcome in assay [13], in assay [14], in assay [15], in assay [16] and in assay [17] was inactive.
On to `N=c1oc2ccc(Cl)cc2cc1C(=O)NC1CCCCCC1`, for which the result in [1], in assay [2], in assay [3], in assay [4], in assay [5] and in assay [6] was inactive. In addition, the outcome in [7], in assay [8], in assay [9], in assay [10], in [11] and in assay [12] was inactive. Besides, the outcome in assay [13], in assay [14], in assay [15], in assay [16] and in assay [17] was inactive.
With `COc1cccc(C(=O)Oc2ccc(/C=N/Nc3ccc(C(=O)O)cc3)cc2OC)c1`, the outcome in [1], in assay [2], in [3], in [4], in assay [5] and in assay [6] was inactive. Besides, the result in assay [7], in assay [8], in [9], in [10], in assay [11] and in [12] was inactive. Besides, the result in [13], in [14], in assay [15], in [16] and in assay [17] was inactive.
Turning to `NC(N)=NN=C1CCC(c2ccccc2)CC1` (stereo not drawn), the result in assay [1], in assay [2], in assay [3], in assay [4], in [5] and in assay [6] was inactive. Further, the result in [7], in assay [8], in assay [9], in assay [10], in assay [11] and in [12] was inactive. Also, the outcome in assay [13], in assay [14], in assay [15], in assay [16] and in [17] was inactive.
`OC1(c2ccc(Br)cc2)CN(c2ccccc2)C2=[N+]1CCS2` (stereo not drawn): the outcome in [1], in [2], in [3], in assay [4], in assay [5] and in [6] was inactive. Moreover, the result in assay [7], in [8], in [9], in assay [10], in assay [12] and in assay [13] was inactive. Further, the outcome in [14], in assay [15], in [16] and in assay [17] was inactive. The activation in assay [11] is 36.5% (active).
For the molecule `Cc1ccc(NS(=O)(=O)c2cc(N)ccc2Cl)c(C)c1`, the outcome in assay [1], in assay [2], in [3], in assay [4], in assay [5] and in assay [6] was inactive. The outcome in [7], in [8], in [9], in assay [10], in assay [11] and in [12] was inactive. Moreover, the result in assay [13], in [14], in [15], in assay [16] and in [17] was inactive.
For `COc1cccc(OCC(=O)NC2CCCCC2)c1`, the result in [1], in assay [2], in assay [3], in assay [5], in assay [6] and in [7] was inactive. Moreover, the result in assay [8], in [9], in assay [10], in assay [11], in assay [12] and in [13] was inactive. For the same molecule, the outcome in assay [14], in assay [16] and in [17] was inactive. Besides, the potentiation is 41% (active) in [4] and 26.3% (active) in assay [15].
On to `Cc1ccc2nc(C(=O)N3CCc4c([nH]c5ccccc45)C3c3ccccn3)cn2c1` (stereo not drawn), for which the result in assay [1], in assay [2], in assay [3], in [4], in assay [5] and in [6] was inactive. Also, the outcome in [7], in [8], in [9], in assay [10], in [11] and in [12] was inactive. For the same molecule, the result in assay [13], in [14], in assay [15], in [16] and in [17] was inactive.
